Compound activity deposited in PubChem BioAssay by National Center for Advancing Translational Sciences (NCATS).
Rows were chosen to be rich in hits. Some 21% of all compounds tested hit in one or more screens of this group.
SARS PLP yeast: blocks SARS-CoV papain-like protease in a yeast assay. S. cerevisiae expressing SARS-CoV PLpro, growth rescue. Potency, µM (highest dose often 32.9 µM), for the others: at the top dose activity, positive = growth rescue, hits mostly activators. 330,000 tested, 0.19% active; calls by dose curve; further: potency means the concentration at half of the fitted maximal effect; 0% is about no effect; nearly all actives have a fitted effect of over 55% in size
CHX counter: affects cycloheximide protein synthesis inhibition readout, counter-screen | cell reporter, cycloheximide protein synthesis inhibition counterscreen | max response, % | 300,000 tested, 12% active; in the data active means max response mostly above about 13%, no sharp cut-off; inactive means mostly below about 14%; further: read at 38.3 µM for the half of the compounds with a filed dose; 0% is about no effect
Pf growth 96h: inhibits malaria parasite growth, 96 h | P. falciparum luciferase reporter growth, 96 h | AID 504834 | Potency, µM (titrated, usually from 28.7 µM), for the others: top-dose activity change, negative = inhibition, usual class: inhibitors | 320,000 tested, 6.9% active; further: potency means the concentration at half of the fitted maximal effect; on the % scale 0 is the no-effect control and ±100 the full control effect
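Compounds incubated with erythrocytes infected by luciferase-expressing P. falciparum (2% hematocrit, 0.05% parasitemia final) for 96 hours, 37 C in 5% CO2. Growth inhibition scored as decreased luciferase luminescence.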
Shiga inhibitor: inhibitors of Shiga toxin in Vero cells. inhibition, % at 38.7 µM. Vero cells, Shiga toxin protein synthesis inhibition reporter. 290,000 tested, 9.2% active; in the data active means inhibition mostly above about 28%, no sharp cut-off; inactive means mostly below about 43%; further: 0% is about no effect
Pf growth 48h: inhibits P. falciparum growth in the first generation, 48 h. Potency, µM (highest dose often 28.7 µM), for the others: top-dose activity change, negative = inhibition, most hits filed as inhibitors. P. falciparum luciferase growth in erythrocytes, 48 h. AID 504832. 310,000 tested, 5.9% active; further: potency means the concentration at half of the fitted maximal effect; on the % scale 0 is the no-effect control and ±100 the full control effect
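Luminescence readout; reporter = integrated firefly luciferase in P. falciparum. RBC culture at 2% hematocrit, 0.1% parasitemia final, 37 C/5% CO2; decreased signal taken as growth inhibition.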
NS1 inh: blocks influenza NS1 protein function; Potency, µM (top dose mostly 46.1 µM), without a hit: at the highest dose activity, positive = more growth; 270,000 tested, 0.4% active; calls by dose curve; further: potency means the concentration at half of the fitted maximal effect; actives are rising curves; nearly all actives have a fitted effect of over 50% in size
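Compounds were scored for reversing the slow growth caused by influenza A NS1 in S. cerevisiae, measured by optical density at 600 nm. Assay medium contained 2% galactose at pH 6.0; NS1-free yeast of the same strain were the positive control.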
Starred values were filed as active, the others as inactive; ? = inconclusive; · = not tested or not shown. Unless noted, the call rests on the fitted dose curve; in most records, active means well fitted inhibition curve with a large enough effect; inconclusive means small, poorly fitted or top-dose-only effect, or another doubt; inactive means no such curve, though single readings can be large or run the other way.

SMILES	SARS PLP yeast	CHX counter	Pf growth 96h	Shiga inhibitor	Pf growth 48h	NS1 inh
CC(C)CC(COCc1cccc(Cl)c1)N1CCN(C(=O)c2cccc(C(F)(F)F)c2)CCC1=O (configuration not stated)	-0.4%	2.5	10.4µM*	18.0	?	-30.4%
Nc1c(-c2ccc(Cl)cc2)cnn1C1CCS(=O)(=O)C1 (configuration not stated)	18.0%	10.2	·	12.5	3.2%	13.9%
Cc1sc2nc(-c3ccccc3)[nH]c(=O)c2c1-c1ccccc1	13.9%	-4.2	15.7%	-5.0	16.8%	-3.0%
Nc1nc(-c2ccc(F)cc2)cs1	-2.0%	15.9	?	37.6	41.7%	-7.4%
O=C(CCCn1c(=O)c2ccccc2n(CC(=O)N2CCN(c3ccccc3)CC2)c1=O)NCc1ccco1	-3.4%	9.3	-20.5%	-9.3	?	·
COc1ccc(C(=O)Nc2nc3cc4c(cc3s2)OCO4)c(OC)c1	-0.3%	38.0*	183.0%	65.7*	157.1%	?
CN(C)c1ccc(C(=S)N2CCCCCC2)cc1	24.3%	19.9	38.0%	20.3	·	3.2%
Cc1ccc(NC(=O)c2ccc(CN3CCc4ccccc4C3)cc2)cc1	-17.7%	3.3	7.2%	16.5	16.2%	-7.2%
O=C(Nc1ccc(Cl)cc1)N1CCN(c2ccc3nnc(-c4ccc(F)cc4)n3n2)CC1	2.6%	5.0	?	8.0	9.28µM*	-10.6%
O=C(CCNC(=O)c1ccccc1Cl)Nc1nc(-c2ccccc2Cl)cs1	-8.7%	21.9*	30.8%	39.8	36.0%	-1.8%
O=C(Nc1ccccc1)c1nnn(Cc2ccccc2)c1NC(=O)C(F)(F)F	-19.8%	45.3*	-14.8%	79.2*	82.1%	-9.3%
CCC(CC)NC(=O)COC(=O)CCC(=O)c1ccc(Cl)cc1	-3.3%	-3.9	34.4%	16.0	5.8%	·
Cc1ccc(N(C(=O)c2csnn2)C(C(=O)NC2CCCCC2)c2cccnc2)c(C)c1 (configuration not stated)	6.2%	-4.5	?	-23.3	-20.4%	7.7%
C[C@@H]1C(=O)O[C@H]2[C@H](O)[C@@]34[C@H]5CC(C(C)(C)C)[C@]36[C@H](OC(=O)[C@H]6O)O[C@]4(C(=O)O5)[C@@]12O (some centres not stated)	·	11.1	·	-12.7	·	·
CCn1nc(C(=O)NCc2nnc3ccccn23)c2ccccc2c1=O	-7.0%	·	?	·	?	·
O=C(Nc1ccccc1C(=O)N/N=C/c1ccco1)c1ccc(Cl)cc1	-19.5%	18.7*	?	75.9*	-90.2%	-3.5%
CCN(CC(=O)Nc1ccc(NC(C)=O)cc1)C(=O)c1cccc(S(=O)(=O)N2CCc3ccccc3C2)c1	11.9%	·	?	·	-1.1%	·
CCOC(=O)c1cc(-c2ccc3c(c2)OCCO3)nc2c1c(C)nn2CCC#N	4.2%	-1.8	·	13.4	9.28µM*	-19.0%
Cc1ccc(N(C(=O)c2csnn2)C(C(=O)NC2CCCC2)c2cccnc2)c(C)c1 (configuration not stated)	10.0%	-3.7	?	2.2	-14.8%	1.3%
CC(NC(=O)c1cc(-c2ccccn2)nc2ccc(Cl)cc12)C1CCCO1 (configuration not stated)	-1.7%	8.7	?	-31.1	-6.8%	0.0%
Oc1ccc(/C=N/Nc2nc(-c3cccnc3)nc3ccccc23)c(O)c1	1.2%	53.2*	?	40.6*	9.28µM*	10.4%
Cc1cccc(NC(=O)Nc2ccc3c(c2)N(C)C(=O)CS3)n1	-2.6%	10.9	10.4µM*	17.0	·	2.4%
NNC(=O)Cn1nc2n(c1=O)-c1ccccc1SC2	0.3%	-1.1	0.0%	-2.7	2.2%	4.2%
Cc1cc(C)cc(N2C(=O)CSC2c2cccs2)c1 (configuration not stated)	-3.7%	-2.9	39.2%	17.1	?	5.7%
O=C(NC(=S)Nc1nc2c(s1)CSc1ccccc1-2)c1ccccc1	-46.0%	13.3	?	22.6	·	-101.1%
O=C(NCc1ccccn1)c1cc2ccccn2n1	-17.0%	11.2	?	27.3	·	-6.3%
O=S(=O)(N/N=C/c1cn(Cc2ccccc2)c2ccccc12)c1ccccc1	-4.2%	14.7	1.6%	50.8*	9.5%	2.0%
CC(=O)c1ccccc1OC(=O)COc1ccc(Cl)cc1C	-2.1%	-2.3	-18.5%	-1.0	30.9%	-53.7%
O=C(Nc1cccc(C(F)(F)F)c1)c1cc(-c2ccc(F)cc2)on1	8.4%	9.3	·	70.4	15.3%	-0.5%
